According to PubChem BioAssay AID651582 (Sanford-Burnham Center for Chemical Genomics, 2012):
In all, about 230,000 compounds went through this assay and about 1,500 (0.65%) were called active.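 Rule for the calls: active = pattern-corrected inhibition of lipid staining of at least 50% with the nuclear-stain viability signal not falling by more than 50%; inactive = the rest, inconclusive results apart.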 Shown is part of a subset that was picked to be rich in actives.

assay: inhibitors of triacylglycerol accumulation, primary screen, cell-based, uHTS, fluorescence, H9c2 (AID 651582); details: H9c2 cells, Nile Red lipid (TAG) fluorescence, at 12.5 µM, cells loaded with 200 µM oleic acid; DAPI nuclei signal change (viability), lower = more cytotoxic: measured here: DAPI nuclei count viability; inhibition: stronger effect = higher value;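 for inhibition: 0% = DMSO wells and 100% = triacsin C control wells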

SMILES | DAPI nuclei signal change (viability), lower = more cytotoxic [%] | inhibition
O=CNc1cc(-c2ccc(C(=O)N3CCOCC3)cc2)cn2c(-c3ccc(F)cc3)cnc12 | -10.1 | 16.1% (inactive)
Cc1c(C(=O)NNC(=O)c2ccncc2)oc2ccccc12 | -11 | 8.91% (inactive)
COc1ccc(/C=C2\CCc3ccccc3C2=O)c(OC)c1OC | -2.46 | -5.18% (inactive)
Cc1ccc(/C=N/NC(=O)CN2CCN(Cc3ccccc3)CC2)s1 | 1.3 | 2.92% (inactive)
COCCNc1ncnc2c1ncn2[C@H]1CN(CCN2CCOCC2)C[C@@H](CO)O1 | -0.911 | 0.573% (inactive)
Cc1nn(C)cc1/C=N/NC(=O)c1sc2ccccc2c1Cl | 6.2 | -14.7% (inactive)
CN(/N=C/c1ccccc1)C(=S)c1ccccc1 | -19.1 | 63.6% (active)
Cc1ccccc1NC(=O)CSc1nc2ccc(Nc3nc(N4CCOCC4)nc(N4CCOCC4)n3)cc2s1 | -7.17 | 62.6% (active)
COC(=O)c1ccc(NCc2cc(O)ccc2O)cc1 | -40.6 | 54.7% (active)
Cc1cc(NC(=O)CSc2nc(C(C)C)nc3sc4c(c23)CCC(C)C4)no1 (stereo not given) | 1.86 | 65.3% (active)
CCN(CC)C(=O)C1=C(C)N(Cc2ccccc2)C(=O)C(CC(=O)NC(c2ccccc2)c2ccccc2)C1 (stereo not given) | -1.27 | 22.4% (inactive)
COc1ccc(-c2cc(-c3ccc(N)cc3)nc(N)c2C#N)cc1OC | 172 | 21.5% (inactive)
Cc1ccc2nc(C)cc(N/N=C/c3ccc(F)cc3)c2c1 | 4.22 | 4.13% (inactive)
CCOC(=O)/C=c1\s/c(=C\c2ccccc2OC)c(=O)n1CC(=O)N1CCOCC1 | -2.84 | 8.35% (inactive)
Cc1cccc(NC(=O)c2nnn(-c3cccc(C(F)(F)F)c3)c2N)c1 | -5.82 | 3.82% (inactive)
COc1ccc(-c2csc(-c3cccs3)n2)cc1OC | -4.83 | -5.04% (inactive)
Cc1cc(Oc2ccccc2)nc(N2CCOCC2)n1 | 6.77 | -9.8% (inactive)
COc1ccc(C(=O)Nc2nc(-c3ccc(OC)cc3)c(-c3ccc([N+](=O)[O-])cc3)s2)cc1 | -4.41 | 61.8% (active)
OCCCNc1nccc(-c2cc(Nc3cccc(Cl)c3)ncn2)n1 | -53.6 | 91.3% (inactive)
CC1CCC2(CC1)NC(=O)N(CC(=O)c1ccc3c(c1)OCO3)C2=O (stereo not given) | 5.46 | -2.45% (inactive)

SMILES | DAPI nuclei signal change (viability), lower = more cytotoxic [%] | inhibition
OC(c1ccc(Cl)cc1)c1ncc(-c2ccc(Cl)cc2)[nH]1 (stereo not given) | 11 | -53.7% (inactive)
CCCCN1C(=O)/C(=C/C=C2/C=Cc3ccccc3N2CC)SC1=S | 10.9 | 87.8% (active)
CC1(C(=O)NCc2ccco2)Cc2c(-c3ccc4c(c3)OCO4)ccnc2O1 (stereo not given) | -35.6 | 52.2% (active)
O=C(Nc1ccccc1Cl)Nc1cccc2cccnc12 | 2.86 | 20.5% (inactive)
COc1cc(C#Cc2ccc3cc(CCCO)oc(=O)c3c2)cc(OC)c1 | -19.9 | 46.6% (inactive)
O=[N+]([O-])c1cccc(C=NN=Cc2ccccc2O)c1 | -6.09 | 3.14% (inactive)
COc1ccc(-c2cc(C(F)(F)F)nc(S(C)(=O)=O)n2)cc1OC | -22.6 | 52.7% (active)
CS(=O)(=O)/C(C#N)=C/c1cccn1S(=O)(=O)c1ccc([N+](=O)[O-])cc1 | 8.58 | -3.62% (inactive)
CN(CC(=O)Nc1ccc(F)cc1)C(=O)c1ccc(-c2ccc(Cl)cc2)o1 | 0.479 | -10.2% (inactive)
Cc1ccc(N(Cc2ccccc2O)C(=O)c2ccccc2F)cc1 | 2.35 | -3.73% (inactive)
COc1ccc(C(CNC(=O)c2cccc(S(=O)(=O)Nc3ccc(Br)cc3)c2)N(C)C)cc1 (stereo not given) | 7.9 | -15.7% (inactive)
CC1(C)CC(=O)C=C(c2ccccc2CO)C1=O | -1.17 | -16.1% (inactive)
COc1cccc(NC(=O)C2(C)CCN2Cc2ccccc2Cl)c1 (stereo not given) | 10.6 | -19.4% (inactive)
Cc1ccn(CC(=O)NC2CCCN(Cc3ccccc3F)C2)n1 (stereo not given) | 1.69 | -15.9% (inactive)
CCOC(=O)C1CCCN(C(=O)c2ccc(C)c(S(=O)(=O)N3CCCCC3)c2)C1 (stereo not given) | 0.656 | -11.3% (inactive)
Cc1c(NS(=O)(=O)c2cccc(C(=O)Nc3ccc(SC(F)F)cc3)c2)c(=O)n(-c2ccccc2)n1C | -2.02 | -3.28% (inactive)
CCCCCCCCNS(=O)(=O)CCNC1CCCCC1 | -4.65 | 5.91% (inactive)
CC1=C(C(=O)Nc2cccc(C(=O)NCC(C)c3ccccc3)c2)SCCO1 (stereo not given) | -4.49 | 4.45% (inactive)
O=C(Nc1cc(Cl)ccc1N1CCOCC1)c1ccc(N2CCCC2=O)cc1 | -2.51 | 10.9% (inactive)
Cc1nnc(N/N=C/c2cccs2)[nH]c1=O | 4.89 | 29.3% (inactive)
